# Most compounds without a hit are left out; they make up all but 19% or so of the library.
# TDP1 cell noCPT = qHTS for Inhibitors of human tyrosyl-DNA phosphodiesterase 1 (TDP1): qHTS in cells in absence of CPT | DT40 Tdp1-/- hTDP1 cells, no CPT, ATP luminescence, 48 h | Potency, µM (titrated, usually from 46.2 µM), for the others: top-dose activity change, negative = growth inhibition, most hits filed as inhibitors | 15% of 420,000 active; note: potency is the fitted concentration of half-maximal effect; % is set by controls: 0 for no effect and ±100 for the full control effect; nearly all actives have a fitted effect of over 55% in size
#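 Readout: luminescence from CellTiter-Glo after 30 min in the dark at RT. Cells: DT40 Tdp1-/- with stable hTDP1, 400/well. Exposure: compounds alone, ≥48 hr, 37 °C.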
# SW480 rereplic = DNA re-replication induction in SW480 cells; SW480 DNA re-replication, Hoechst DNA content imaging, 48 h; Potency, µM (titrated, usually from 46.1 µM), inactives show top-dose re-replication activation, usual class: activators; 1.8% of 340,000 active; AID 624297; note: potency is the fitted concentration of half-maximal effect; % of control where 0% means no effect; nearly all actives have a fitted effect of over 55% in size
#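 Quantitative HTS format with DMSO vehicle controls; 48 hr drug incubation at 37 C, then 40 min Hoechst staining and scanning imager measurement at 405 nm excitation.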
# DT40 TDP1 CPT = growth inhibition of DT40 Tdp1-/-;hTDP1 cells with camptothecin (screen for TDP1 inhibitors); chicken DT40 Tdp1-/-;hTDP1 cells + 20 nM CPT, ATP luminescence, 48 h; Potency, µM (titrated, usually from 46.2 µM), for the others: at the top dose activity change, negative = growth inhibition, most hits filed as inhibitors; 12% of 420,000 active; note: potency is the fitted concentration of half-maximal effect; % is set by controls: 0 for no effect and ±100 for the full control effect; nearly all actives have a fitted effect of over 55% in size
#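 Cell growth measured by CellTiter-Glo luminescence after a minimum 48 h, 37 C compound exposure with 20 nM CPT in Tdp1-knockout DT40 cells stably expressing hTDP1, seeded 400/well; qHTS titration format.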
# MCF10A rereplic = DNA re-replication induction in MCF 10a cells; Potency, µM (series often up to 46.1 µM), for inactives: at the highest dose activity, positive = re-replication, actives largely listed as activators; MCF 10A DNA re-replication, Hoechst nuclear intensity, 48 h; 2.9% of 350,000 active; note: potency is the fitted concentration of half-maximal effect; % of control where 0% means no effect; nearly all actives have a fitted effect of over 50% in size
# Chronic BCR inh = inhibitors of chronic active B-cell receptor signaling | ABC-DLBCL IkBa-CBG/CBR reporter, luminescence ratio, 4 h | Potency, µM (series often up to 46.1 µM), for inactives: at the top dose activity change, negative = inhibition, hits mostly inhibitors | 0.05% of 340,000 active | AID 493014; active = well fitted inhibition curve with a large enough effect in the signal ratio, with a control signal flat, not every such curve was filed as active; inconclusive = small, poorly fitted or top-dose-only effect, or effect the other way, or a change in a side signal; the % refers to the signal ratio;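 note: potency is the fitted concentration of half-maximal effect; plate controls were basal doxycycline-induced cells for no effect and cells given 10 µM MG132 for full effect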
#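 Concentration-response series (up to 46 uM) were applied to TMD8 dual-reporter cells for 4 h at 37C with doxycycline. Green/red ratio, after filter-overlap correction, defined %Activity; red signal alone was normalised to basal cells and zero luminescence.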
# IL-1B inflam inh = inhibitors of inflammasome signaling (IL-1 beta secretion) | 4.7% of 360,000 active | activity change, % at 57.5 µM | AID 743279 | THP-1 LPS/ATP IL-1B secretion, AlphaLISA, 16 h; hits give low values; in the data active = activity change below about -50%; inconclusive = mostly about -30% to -49%; note: % is set by controls: 0 for no effect and ±100 for the full control effect
#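 THP-1 cells pretreated 1 hr with compounds (up to 57.5 uM final), then stimulated with LPS (250 ng/mL final) plus ATP (1.25 mM final); secreted IL-1B measured by AlphaLISA after 16 hr, decreased signal indicating inhibition.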
# An asterisk follows results filed as active; ? = inconclusive; . = no result shown. Unless noted, calls come from the whole dose curve; as a rule, active = well fitted curve in the direction sought with a large enough effect; inconclusive = small, poorly fitted or top-dose-only effect, or another doubt; inactive = no such curve, though single readings can be large; an effect the other way counts as inactive or inconclusive.
SMILES,TDP1 cell noCPT,SW480 rereplic,DT40 TDP1 CPT,MCF10A rereplic,Chronic BCR inh,IL-1B inflam inh
COc1ccc(C(CNC(=O)c2ccc(OCc3ccccc3)cc2)N2CCOCC2)cc1 (stereo unspecified),-18%,0%,?,-1%,-1%,-21
COc1ccccc1C=NNc1ccc([N+](=O)[O-])cn1,6%,-2%,2%,-1%,.,15
O=C(NCC1CCCO1)C(=O)N/N=C/c1ccc(O)c(Cl)c1 (stereo unspecified),3%,3%,6%,-3%,-1%,9
O=S1(=O)C=CC(Sc2nc3ccccc3[nH]2)C1 (stereo unspecified),21µM*,-4%,13µM*,2%,2%,50
COC(=O)c1cc(Cl)c(NC(=O)C(C)C)cc1OC,10%,-29%,28%,-7%,8%,0
Cc1noc(C)c1COc1ccccc1C(=O)NNC(=O)c1ccccc1F,3%,-5%,-7%,-2%,0%,-10
CCCOc1cccc(C(=O)Nc2ccc(CN3CCOCC3)cc2)c1,?,28%,-22%,21µM*,?,-53*
CCOC(=O)N1CCC(NC(=O)c2cc(-c3ccc(OC)cc3)nc3ccccc23)CC1,?,?,?,?,-1%,4
CCc1ccc(C(=O)COC(=O)C2=NN(c3ccccc3)C(=O)CC2)cc1,14%,-16%,3%,3%,-4%,41
O=C(O)CCSc1nnc(CNc2ccc(Cl)cc2)n1Cc1ccccc1,-7%,0.23µM*,11%,1%,2%,18
Cn1cc(S(=O)(=O)c2ccccc2)c(=O)c2cc(Cl)ccc21,?,23%,16µM*,13%,-2%,-19
CN1CCc2c(sc(NC(=O)C3CCCN3S(=O)(=O)c3ccc(Cl)s3)c2C(N)=O)C1 (stereo unspecified),?,?,-2%,?,3%,-5
CCOC(=O)N1CCN(S(=O)(=O)N2CCCC(C(=O)NCc3cc(OC)ccc3OC)C2)CC1 (stereo unspecified),?,.,?,.,-5%,-2
COc1ccc(C2c3c(-c4ccccc4O)n[nH]c3C(=O)N2Cc2ccco2)cc1 (stereo unspecified),?,-56%,?,?,?,-75*
Cc1ccccc1CS(=O)(=O)c1ncc(Cl)c(C(=O)Nc2ccc(F)cc2)n1,2.1µM*,-4%,3.3µM*,?,?,-98*
Cc1ccc(C)c(C(=O)OCC(=O)Nc2cccc(S(=O)(=O)N3CCCCC3)c2)c1,10µM*,?,18µM*,8%,?,0
Cc1ccc(C2=NS(=O)(=O)N(C)C(C(=O)Nc3ccc(F)cc3F)=C2)cc1,?,2%,21µM*,16%,?,-7
CCc1[nH]c(=O)[nH]c1C(C)S(=O)(=O)c1ccc(C)cc1 (stereo unspecified),?,-31%,?,5%,-10%,-15
O=C(CCNS(=O)(=O)c1ccccc1F)N1CCN(C/C=C/c2ccccc2)CC1,?,99%,4%,1%,-1%,-20
COc1ccc(CNCc2cc3c(C(C)(C)C)nn(-c4ccccc4)c3[nH]c2=O)cc1,18µM*,-3%,26µM*,8%,?,10
COc1ccc(Nc2nc(-c3cc4cccc(OC)c4oc3=O)cs2)cc1,21µM*,5%,?,?,?,12
CCC(=O)Nc1nc2ccccc2n1Cc1ccccc1,16µM*,6%,15µM*,6%,1%,25
O=S(=O)(c1ccc(NC(=S)NCc2cccnc2)cc1)N1CCCCC1,6.5µM*,-2%,8.2µM*,1%,11%,13
C[C@H]1CN(c2ccccc2)C(=O)[C@@H]1CC(=O)Nc1ccc(Br)cc1,?,.,?,.,.,-8
CCOc1ccc(Nc2cc(C)nc(-n3nc(C)cc3C)n2)cc1,0.58µM*,?,0.46µM*,?,?,12
CCc1ccc(CN(C)C(=O)c2cc(COc3cccc4cnccc34)on2)cc1,6.5µM*,-10%,9.2µM*,21µM*,?,-6
CCc1ccc(-n2c(SCc3ccccc3C)nc3[nH]ncc3c2=O)cc1,21µM*,.,?,.,?,.

# Screening data: PubChem BioAssay, National Center for Advancing Translational Sciences (NCATS)
